Bioassay records (PubChem BioAssay)
Wnt bcat act: activates Wnt/beta-catenin signaling in a reporter cell assay; activator, plate reader; activation, % at 9.35 µM; actives 1.2% (n = 300,000); AID 743398; in the data active = activation above about 30%, passing the limit was not always enough;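 note: 0% = neutral control wells and 100% = positive control wells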
esBAF inh: blocks esBAF chromatin remodeling in mouse ES cells; actives 2% (n = 350,000); reporter increase, % at 12.5 µM; Bmi1-luciferase knock-in reporter, 24 h; 100% = twice the neutral-well signal; in the data active = activation above about 40%;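 note: 0% = median of the plate's neutral control wells and 100% = double that signal; a rise in the Bmi1 reporter signal indicates esBAF inhibition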
MITF act: activators of MITF-driven TRPM1 promoter activity in SK-MEL-5 cells | activation, % at 12.5 µM | actives 0.75% (n = 300,000) | SK-MEL-5 TRPM1-promoter luciferase, 24 h; % of positive control, neutral wells = 0;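 active = mean activation of at least 80% with every replicate also reaching 80%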;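 note: 0% = neutral control wells and 100% = parthenolide positive control wells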
AHR activator: activators of human aryl hydrocarbon receptor | activation, % at 5 µM | AID 2796 | actives 2.5% (n = 320,000) | AHR-responsive luciferase reporter cells, luminescence; in the data active = activation above about 47%;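 note: 0% = vehicle wells and 100% = reference agonist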
Target sequence (P35869 whole entry, looked up): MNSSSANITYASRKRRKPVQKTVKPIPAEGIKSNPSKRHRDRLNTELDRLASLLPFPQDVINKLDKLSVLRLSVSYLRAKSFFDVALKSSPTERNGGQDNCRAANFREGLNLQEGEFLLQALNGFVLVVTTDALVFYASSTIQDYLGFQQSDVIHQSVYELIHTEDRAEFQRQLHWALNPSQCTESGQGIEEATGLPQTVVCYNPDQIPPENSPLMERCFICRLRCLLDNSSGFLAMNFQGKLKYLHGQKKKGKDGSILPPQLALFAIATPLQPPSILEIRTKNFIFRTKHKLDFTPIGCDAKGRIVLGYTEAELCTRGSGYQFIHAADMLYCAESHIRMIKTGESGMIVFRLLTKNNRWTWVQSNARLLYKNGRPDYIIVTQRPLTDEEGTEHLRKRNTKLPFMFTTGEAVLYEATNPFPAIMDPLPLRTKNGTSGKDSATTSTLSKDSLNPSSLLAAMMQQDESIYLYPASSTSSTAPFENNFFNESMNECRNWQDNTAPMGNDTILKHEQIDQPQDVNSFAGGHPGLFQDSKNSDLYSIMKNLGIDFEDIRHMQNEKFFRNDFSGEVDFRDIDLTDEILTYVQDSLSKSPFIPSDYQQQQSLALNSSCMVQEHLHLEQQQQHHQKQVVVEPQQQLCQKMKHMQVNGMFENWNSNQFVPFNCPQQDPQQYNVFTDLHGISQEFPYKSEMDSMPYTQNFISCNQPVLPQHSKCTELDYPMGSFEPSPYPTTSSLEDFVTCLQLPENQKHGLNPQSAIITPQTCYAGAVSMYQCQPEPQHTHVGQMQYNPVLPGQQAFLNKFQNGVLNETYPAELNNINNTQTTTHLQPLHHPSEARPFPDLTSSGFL
GAA850 FXN act: activators of GAA850 frataxin (FXN) promoter; HEK293 lucGAA850 FXN promoter luciferase reporter, 24 h; percent of 10 µM SAHA response; activation, % at 6 µM; actives 0.56% (n = 360,000); AID 540364;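 active = activation above the average of all compounds screened plus 3 SD, cutoff fixed separately per campaign, cut at about 7.5% in these data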;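 note: 0% = DMSO wells and 100% = 10 µM SAHA wells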
Numbers without * were called inactive; ? = inconclusive; . = no result shown. In the library only some 4.2% were active in any assay of this set; here they are far more common.

SMILES	Wnt bcat act	esBAF inh	MITF act	AHR activator	GAA850 FXN act
CC(=O)N(C)C[C@@H]1Oc2ncc(-c3cccc(C#N)c3)cc2C(=O)N([C@H](C)CO)C[C@@H]1C	.	-1	.	.	.
Nc1ccc2c(c1)C/C(=C/c1ccco1)C2=O	66*	.	55	2	6
Cc1ccc(NC(=O)CCOc2ccccc2)cc1	24	56*	90*	1	6
CCOC(=O)C1(Cc2cccc(OC)c2)CCCN(C(=O)c2cc(C)[nH]n2)C1 (stereo not given)	11	.	52	3	2
Cc1ccc2oc(-c3cccc(NC(=O)C4CCCO4)c3)nc2c1 (stereo not given)	.	79*	30	72*	3
Cc1ccc(-c2c(C)sc(=NC(=O)c3ccco3)n2C)cc1	.	57*	100*	0	5
NC(=O)c1ccsc1NC(=O)COc1ccccc1	-3	65*	70	17	3
COCC(=O)Nc1ccc2c(c1)C(=O)N(C)[C@H]1CC[C@H](CC(=O)NCc3ccc(OC)cc3)O[C@@H]1CO2	.	-4	.	.	.
COc1ccccc1/C=C/C(=O)Oc1cccc2cccnc12	62*	.	14	0	3
COc1ccc(Cc2c(-c3cccc(Br)c3)nc3ccc(Cl)cn23)c(C)c1	14	58*	.	.	.
COc1ccc(-c2n[nH]c(C)c2-c2cc(OC)ccc2O)cc1	-6	-3	4	4	-1
O=C(NCC1CCCCC1)c1cc([N+](=O)[O-])ccc1N1CCOCC1	-1	.	-5	2	0
COc1ccccc1NCC(=O)NN=C1CCS(=O)(=O)c2ccc(F)cc21	-2	-3	-7	49*	-1
Cc1ccc(OCCSc2ncccn2)c(C)c1	11	35	153*	.	4
Nc1cc(-c2nc3ncccc3o2)ccc1Cl	-1	?	79	59*	5
O=c1c2ccccc2sc2ccc(NCCCN3CCOCC3)cc12	27	10	72	5	4
C[C@@H]1CN([C@@H](C)CO)C(=O)c2cccc(NC(=O)NC3CCCCC3)c2O[C@H]1CN(C)S(=O)(=O)c1ccc(Cl)cc1	.	3	.	.	.
CC1C/C(=C\c2cccnc2)C(=O)/C(=C/c2cccnc2)C1 (stereo not given)	.	.	-97	2	-14
O=C(Nc1ccc2c(c1)nc1n2CCSC1)c1ccccc1	12	-20	22	-12	1
O=C1N=c2ccccc2=C1c1[nH]c(=S)[nH]c1O	-2	-3	-2	61*	1
Clc1ccc(-c2nnc(N3CCCC3)nn2)cc1	35*	-26	.	8	3
c1cncc(-c2ccc3[nH]ccc3c2)c1	4	12	48	8	4
O=c1c2ccccc2oc2ccc(-c3ccc4cc[nH]c4c3)cc12	.	-2	104*	25	4
COc1cccc(C(=O)Nc2ccc3c(c2)C(=O)N(C)[C@H]2CC[C@@H](CC(=O)NCc4ccccc4F)O[C@@H]2CO3)c1	.	2	.	.	.
O=C(c1ccccc1)c1ccc(N2CCCC2)cc1	20	60*	94*	-1	6
SMILES	Wnt bcat act	esBAF inh	MITF act	AHR activator	GAA850 FXN act
CC(C)CC#Cc1cnc2c(c1)C(=O)N([C@H](C)CO)C[C@@H](C)[C@H](CN(C)C(=O)c1cnccn1)O2	.	-1	.	.	.
Cc1cnc(C(=O)Nc2nnc(C(C)C)s2)cn1	32*	6	.	39	6
COc1ccc(S(=O)(=O)Nc2ccc3c(c2)C(=O)N([C@H](C)CO)C[C@@H](C)[C@@H](CN(C)C(=O)Nc2ccc(C(F)(F)F)cc2)O3)cc1	.	4	.	.	.
CN(C)c1ccc(C(CN)c2c[nH]c3ccccc23)cc1 (stereo not given)	-8	39*	15	28	-2
S=C(Nc1ccccc1)Nc1nc2ccccc2n1CCOc1ccc(Cl)cc1	-10	.	7	55*	2
CCCN(C)C[C@@H]1OCCCC[C@H](C)Oc2ccc(NC(=O)Nc3ccc(F)cc3)cc2C(=O)N([C@H](C)CO)C[C@@H]1C	.	-2	.	.	.
COc1ccc(NC(=O)N(C)C[C@@H]2Oc3ccc(NS(=O)(=O)c4cn(C)cn4)cc3CC(=O)N([C@H](C)CO)C[C@@H]2C)cc1	.	-8	.	.	.
COc1ccc(C(=O)O/N=C(\N)c2cccc(C)c2)cc1OC	21	69*	65	-1	1
COc1cccc(S(=O)(=O)N[C@@H]2CC[C@H](CCNC(=O)Nc3cc(F)ccc3F)O[C@H]2CO)c1	.	14	.	.	.
CN(C)C1=NC(=O)/C(=C/c2ccc(-c3ccc(S(N)(=O)=O)cc3)o2)S1	.	.	.	24	.
